High-throughput results as filed in PubChem BioAssay.
TDP1 cell noCPT – qHTS for Inhibitors of human tyrosyl-DNA phosphodiesterase 1 (TDP1): qHTS in cells in absence of CPT. DT40 Tdp1-/- hTDP1 cells, no CPT, ATP luminescence, 48 h. Potency, µM (top dose mostly 46.2 µM), for the others: top-dose activity change, negative = growth inhibition, usual class: inhibitors. 15% of 420,000 active. AID 686978, 2013; note: potency is the fitted concentration of half-maximal effect; nearly all actives have a fitted effect of over 55% in size
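No-CPT arm: Tdp1-/-;hTDP1 DT40 cells (400/well) plus compounds, incubated ≥48 hr at 37 °C. Readout CellTiter-Glo luminescence.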
ELG1 DNA repair – qHTS screen for small molecules that inhibit ELG1-dependent DNA repair in human embryonic kidney (HEK293T) cells expressing luciferase-tagged ELG1; HEK293T ELG1-luciferase reporter, luminescence, 16 h; DNA damage induced by 5-fluorouridine; AID 504467, 2011; 2.3% of 330,000 active; Potency, µM (titrated, usually from 46.1 µM), for the others: top-dose activity change, negative = inhibition, most hits filed as inhibitors; note: potency is the fitted concentration of half-maximal effect; nearly all actives have a fitted effect of over 55% in size
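Reporter activity after DNA damage by 5-fluorouridine is monitored. Compound-treated cells incubate 16 hr at 37 °C, then ONE-Glo is added for 30 min before luminescence reading.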
HT1080 IDH1KD tx – qHTS for induction of synthetic lethality in tumor cells producing 2HG: qHTS for the HT-1080-IDH1KD cell line. Potency, µM (series often up to 46.1 µM), without a hit: at the highest dose activity, negative = toxicity, actives largely listed as cytotoxic. AID 686971, 2013. 2% of 360,000 active. HT-1080 IDH1 knockdown viability, ATP luminescence, 48 h;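 note: potency is the fitted concentration of half-maximal effect; 0% = DMSO wells and -100% = cell-free medium wells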
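CellTiter-Glo luminescence after 48 h compound exposure at 37 degrees C of IDH1-knockdown HT-1080 cells in 5% FBS RPMI. %Activity scaled between DMSO wells and cell-free media wells, with curves fitted and assigned curve classes.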
IL1B secr inh – qHTS for Inhibitors of Inflammasome Signaling: IL-1-beta AlphaLISA Primary Screen. THP-1 LPS/ATP IL-1B secretion, AlphaLISA, 16 h; stronger effect = lower value. activity change, % at 57.5 µM. 4.7% of 360,000 active. AID 743279, 2014; in the data active = activity change below about -50%; inconclusive = mostly about -30% to -49%
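Secreted IL-1B measured by AlphaLISA bead assay after 16 h compound exposure of THP-1 cells; compounds (final up to 57.5 uM) added 1 h before LPS (250 ng/mL) and ATP (1.25 mM) stimulation; lower signal means less secretion.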
HT1080NT lethal – qHTS for induction of synthetic lethality in tumor cells producing 2HG: qHTS for the HT-1080-NT fibrosarcoma cell line; AID 686970, 2013; 1.6% of 360,000 active; HT-1080-NT fibrosarcoma viability, CellTiter-Glo ATP luminescence, 48 h; Potency, µM (series often up to 46.1 µM), for inactives: at the highest dose activity, negative = less viability, most hits filed as cytotoxic;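 note: NT is the 2HG producing partner of a matched IDH1 knockdown line; potency is the fitted concentration of half-maximal effect; 0% = DMSO-treated cells and -100% = media-only wells without cells; nearly all actives have a fitted effect of over 55% in size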
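Fibrosarcoma NT cells, 750 per well in 5% FBS RPMI, were exposed to compound for 48 hours. Viability: CellTiter-Glo luminescence.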
DT40 TDP1 CPT – qHTS for Inhibitors of human tyrosyl-DNA phosphodiesterase 1 (TDP1): qHTS in cells in presence of CPT. chicken DT40 Tdp1-/-;hTDP1 cells + 20 nM CPT, ATP luminescence, 48 h. Potency, µM (top dose mostly 46.2 µM), without a hit: at the top dose activity change, negative = growth inhibition, usual class: inhibitors. 12% of 420,000 active; note: potency is the fitted concentration of half-maximal effect; nearly all actives have a fitted effect of over 55% in size
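Cell growth measured by CellTiter-Glo luminescence after a minimum 48 h, 37 C compound exposure with 20 nM CPT in Tdp1-knockout DT40 cells stably expressing hTDP1, seeded 400/well; qHTS titration format.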
ELG1 FLuc counter – qHTS screen for small molecules that inhibit ELG1-dependent DNA repair: Hit Confirmation in Cell-Based Luciferin Assay; shares compounds with ELG1 DNA repair; cell-free firefly luciferase luminescence counter-screen, ViewLux; Potency, µM (titrated, usually from 46.1 µM), for inactives: at the highest dose activity change, negative = inhibition, usual class: inhibitors; 3% of 350 active; AID 624247, 2012; note: potency is the fitted concentration of half-maximal effect
ELG1 Luc conf – HTS assay for small molecules that inhibit ELG1-dependent DNA repair in human embryonic kidney (HEK293T) cells expressing luciferase-tagged ELG1: Hit Confirmation; 68% of 670 active; AID 624248, 2012; HEK293T ELG1-luciferase levels, luminescence; cells co-treated with 5-fluorouridine; Potency, µM (top dose mostly 46.1 µM), inactives show at the highest dose activity change, negative = inhibition, hits mostly inhibitors; shares compounds with ELG1 DNA repair; note: potency is the fitted concentration of half-maximal effect; nearly all actives have a fitted effect of over 55% in size
ELG1 MMS Luc – confirmation of human ELG1 repair inhibitors, MMS stimulated. shares compounds with ELG1 DNA repair. HEK293T luciferase-tagged ELG1 level, MMS stimulated. Potency, µM (top dose mostly 46.1 µM), for the others: at the top dose activity change, negative = inhibition, usual class: inhibitors. 53% of 670 active; note: potency is the fitted concentration of half-maximal effect; nearly all actives have a fitted effect of over 60% in size
ELG1 5-FU – qHTS screen for small molecules that inhibit ELG1-dependent DNA repair: Hit Confirmation with 5FU Viability; 670 tested, under 10 active; Potency, µM (highest dose often 46.1 µM), inactives show at the top dose activity change, negative = viability loss, usual class: cytotoxic; cell viability with 5-FU, ELG1-dependent repair; AID 624250, 2012; shares compounds with ELG1 DNA repair;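 note: ELG1-luc HEK293T cells cotreated with 5-fluorouridine at 10 µM final; potency is the fitted concentration of half-maximal effect; viability measured 16 h after compound addition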
ELG1 MMS viab – qHTS screen for small molecules that inhibit ELG1-dependent DNA repair: Hit Confirmation with MMS Viability. Cell viability with MMS, ELG1-dependent DNA repair. 33% of 670 active. Potency, µM (top dose mostly 46.1 µM), inactives show top-dose activity change, negative = viability loss, hits mostly cytotoxic. AID 624251, 2012. shares compounds with ELG1 DNA repair;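 note: ELG1-luc HEK293T cells co-treated with 10 µM MMS; potency is the fitted concentration of half-maximal effect; viability read 16 h after compound addition; nearly all actives have a fitted effect of over 60% in size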
ELG1 unstim viab – qHTS screen for small molecules that inhibit ELG1-dependent DNA repair: Hit Confirmation with Unstimulated Viability Assay; shares compounds with ELG1 DNA repair; cell viability counter-screen, unstimulated, luminescence; Potency, µM (series often up to 45.9 µM), for the others: at the top dose activity change, negative = loss of viability, actives largely listed as cytotoxic; 8% of 900 active;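 note: potency is the fitted concentration of half-maximal effect; compound exposure lasted 16 hours before reading; nearly all actives have a fitted effect of over 55% in size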
FLuc biochem – qHTS screen for small molecules that inhibit ELG1-dependent DNA repair: Hit Confirmation in Biochemical Luciferin Assay; shares compounds with ELG1 DNA repair; purified firefly luciferase, luminescence counter-screen; Potency, µM (doses to about 57.5 µM), for the others: at the top dose activity, negative = inhibition, usual class: inhibitors; 10% of 350 active; note: potency is the fitted concentration of half-maximal effect
* marks the source's active call; other numbers are inactive results; ? = inconclusive; · = no result shown. Rows were chosen to be rich in hits. Some 19% of all compounds tested hit in one or more screens of this group. Unless noted, calls come from the whole dose curve; as a rule, active = well fitted curve in the direction sought with a large enough effect; inconclusive = small, poorly fitted or top-dose-only effect, or another doubt; inactive = no such curve, though single readings can be large; an effect the other way counts as inactive or inconclusive. Unless noted, % is set by controls: 0 for no effect and ±100 for the full control effect.

SMILES	TDP1 cell noCPT	ELG1 DNA repair	HT1080 IDH1KD tx	IL1B secr inh	HT1080NT lethal	DT40 TDP1 CPT	ELG1 Luc conf	ELG1 MMS Luc	ELG1 5-FU	ELG1 MMS viab	ELG1 unstim viab	others
CC(C)(C)OC(=O)NCc1ccc(NC(=O)c2nc[nH]c2C(=O)NCCCCCCNC(=O)c2[nH]cnc2C(=O)Nc2ccc(CNC(=O)OC(C)(C)C)cc2)cc1	5.8µM*	2.31µM*	-2.2%	76.1	0.5%	5.8µM*	1.12µM*	25µM*	?	?	?
Nc1ccc(CCNc2ncnc3c2ncn3[C@@H]2O[C@H](CO)[C@@H](O)[C@H]2O)cc1	?	·	-4.0%	-12.2	-5.3%	2.2%	·	·	·	·	·
Cc1ccc(S(=O)(=O)c2nc(Cc3ccccc3)oc2N2CCOCC2)cc1	-17.6%	19.9%	6.3%	-5.4	8.8%	1.1%	·	·	·	·	·
O=S(=O)(c1cc(F)ccc1F)N1CCN(c2ncnc3ccccc23)CC1	2.06µM*	4.61µM*	?	72.1	?	2.31µM*	6.28µM*	2.23µM*	-14.3%	2.5µM*	?
O=C1CCC/C1=c1\s/c(=C\c2cccnc2)c(=O)n1-c1ccccc1	16.4µM*	13µM*	-2.0%	-74.9*	-0.3%	?	8.89µM*	?	9.1%	-8.6%	-16.9%	ELG1 FLuc counter=-6.3%;FLuc biochem=-4.1%
CCOc1cc(C2C(C(N)=O)=C(C)Nc3ncnn32)cc(Br)c1O (stereo not drawn)	4.9%	·	·	·	·	2.6%	·	·	·	·	·
Cn1c(SCC(=O)Nc2ccccc2Br)nnc1-c1cnccn1	18.5%	8.6%	8.7%	-29.1	4.9%	-1.6%	·	·	·	·	·
OC(c1ccc(Cl)c(Cl)c1)c1ncc(-c2cccc(F)c2)[nH]1 (stereo not drawn)	?	·	-14.1%	-4.5	?	?	·	·	·	·	·
CCc1ccc(-n2nnc(-c3nc(-c4ccc(C)cc4)no3)c2N)cc1	1.0%	·	·	·	·	-2.8%	·	·	·	·	·
CC(C)(C)OC(=O)NCc1ccc(NC(=O)c2nc[nH]c2C(=O)NCCCNC(=O)c2[nH]cnc2C(=O)Nc2ccc(CNC(=O)OC(C)(C)C)cc2)cc1	25.9µM*	1.83µM*	-0.5%	83.8	-5.1%	13µM*	2.23µM*	12.5µM*	?	25µM*	?
COc1ccc(CCN2CC(C(=O)NCc3cccc4[nH]ccc34)CCC2=O)cc1 (stereo not drawn)	?	-14.6%	5.7%	5.4	0.0%	?	·	·	·	·	·
CCCc1ccccc1OCCNC(=O)c1cc(=O)n(C)c(=O)n1C	7.6%	3.7%	15.0%	0.0	2.4%	1.9%	·	·	·	·	·
O=C(Nc1ccc(N2CCN(C(=O)c3ccco3)CC2)c(Cl)c1)c1cccs1	20.6µM*	4.11µM*	-28.0%	-63.0*	?	20.6µM*	3.97µM*	12.5µM*	?	28.1µM*	25µM*
CC(C)(C)OC(=O)NCc1ccc(NC(=O)c2nc[nH]c2C(=O)NCCCCNC(=O)c2[nH]cnc2C(=O)Nc2ccc(CNC(=O)OC(C)(C)C)cc2)cc1	2.91µM*	0.92µM*	10.8%	58.9	13.1%	4.11µM*	1.12µM*	1.26µM*	-7.5%	?	?	ELG1 FLuc counter=?;FLuc biochem=1.1%
Cc1ccc(N2CC(C)Cn3c2nc2c3c(=O)n(Cc3cccc(Cl)c3)c(=O)n2C)cc1 (stereo not drawn)	-33.1%	·	·	·	·	-2.0%	·	·	·	·	·
Cn1c(=O)c2c(ncn2CC(=O)OCC(=O)c2ccc(Cl)cc2)n(C)c1=O	-0.5%	5.7%	-2.5%	23.4	-2.6%	-0.9%	·	·	·	·	·
CCC(=O)Nc1cccc(C(=O)c2ccccc2)c1	-9.5%	0.3%	0.0%	-0.5	1.0%	-17.0%	·	·	·	·	·
COc1ccc(-c2ccc(NS(=O)(=O)c3cc([N+](=O)[O-])ccc3C)cc2)nn1	-14.5%	2.3%	-24.8%	23.3	-22.2%	5.3%	·	·	·	·	·
O=C(CNC(=O)c1cccc(F)c1)N/N=C/c1ccc([N+](=O)[O-])s1	5.8µM*	2.91µM*	-20.8%	34.4	-29.1%	18.4µM*	?	9.96µM*	-3.2%	14.1µM*	-4.0%
Cc1ccc(Cn2ccc(NC(=O)c3nn(C)cc3[N+](=O)[O-])n2)cc1	-23.0%	?	?	-100.6*	?	23.0%	?	?	-0.9%	-0.5%	-7.4%
